From ChEMBL document CHEMBL2218924, “A broad activity screen in support of a chemogenomic map for kinase signalling research and drug discovery” (Biochem J, 2013)

Each compound was assayed against Receptor tyrosine-protein kinase erbB-4 (Homo sapiens) (UniProt Q15303). Conditions: at 1 µM.
Receptor tyrosine-protein kinase erbB-4 (Homo sapiens), sequence (Q15303 whole entry): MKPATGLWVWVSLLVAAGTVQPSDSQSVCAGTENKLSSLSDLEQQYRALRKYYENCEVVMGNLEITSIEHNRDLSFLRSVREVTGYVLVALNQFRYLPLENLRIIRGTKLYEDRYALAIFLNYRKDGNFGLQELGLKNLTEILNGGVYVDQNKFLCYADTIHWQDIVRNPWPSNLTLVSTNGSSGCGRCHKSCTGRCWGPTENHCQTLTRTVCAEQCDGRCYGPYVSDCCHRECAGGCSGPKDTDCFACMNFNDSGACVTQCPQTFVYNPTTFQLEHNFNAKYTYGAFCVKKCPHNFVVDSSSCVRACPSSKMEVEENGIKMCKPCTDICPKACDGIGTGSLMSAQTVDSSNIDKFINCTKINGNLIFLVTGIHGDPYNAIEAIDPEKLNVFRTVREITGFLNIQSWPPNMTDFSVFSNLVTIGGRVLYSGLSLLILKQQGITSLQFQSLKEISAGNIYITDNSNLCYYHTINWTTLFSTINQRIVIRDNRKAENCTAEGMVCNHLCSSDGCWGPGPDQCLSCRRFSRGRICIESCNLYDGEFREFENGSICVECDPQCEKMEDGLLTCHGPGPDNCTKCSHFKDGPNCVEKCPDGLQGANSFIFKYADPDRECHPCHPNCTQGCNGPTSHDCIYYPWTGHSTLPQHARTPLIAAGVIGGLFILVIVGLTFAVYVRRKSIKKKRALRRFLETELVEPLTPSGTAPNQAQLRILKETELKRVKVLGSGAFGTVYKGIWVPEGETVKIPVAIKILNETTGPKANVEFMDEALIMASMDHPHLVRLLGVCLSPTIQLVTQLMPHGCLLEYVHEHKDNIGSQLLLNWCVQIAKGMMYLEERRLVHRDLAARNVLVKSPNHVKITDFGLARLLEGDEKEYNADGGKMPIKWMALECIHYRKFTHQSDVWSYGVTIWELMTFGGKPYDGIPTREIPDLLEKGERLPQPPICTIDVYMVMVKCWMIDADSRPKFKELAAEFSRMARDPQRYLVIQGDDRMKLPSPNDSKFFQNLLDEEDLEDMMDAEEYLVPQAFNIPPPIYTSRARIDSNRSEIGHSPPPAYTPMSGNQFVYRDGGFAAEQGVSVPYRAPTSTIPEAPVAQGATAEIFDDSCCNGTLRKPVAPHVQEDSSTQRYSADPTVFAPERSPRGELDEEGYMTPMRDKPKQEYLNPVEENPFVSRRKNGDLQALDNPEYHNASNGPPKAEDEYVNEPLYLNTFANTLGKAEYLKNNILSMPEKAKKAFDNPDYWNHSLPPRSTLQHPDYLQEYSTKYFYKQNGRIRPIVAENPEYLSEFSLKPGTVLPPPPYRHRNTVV

Point of comparison: `CC(C)c1nn(-c2c(Cl)cccc2Cl)c2nc(Cc3ccc(OCCO)cc3)[nH]c(=O)c12`, residual activity 103%. Against it:
- COc1ccc2c(c1)c(C1=C(c3c[nH]c4ccccc34)C(=O)NC1=O)cn2CCCN(C)C — lower, 75%
- COc1cc2nccc(Oc3ccc(NC(=S)NC(=O)c4ccccc4C)cc3)c2cc1OC — lower, 85%
- O=c1cc(N2CCOCC2)oc2c1ccc1ccccc12 — higher, 106%
- COc1ccc(COc2ccc(Cc3cnc(N)nc3N)cc2OC)cc1 — lower, 99%
- Nc1ncnc2c1c(-c1ccc(Oc3ccccc3)cc1)cn2C1CCCC1 — lower, 0%
- COc1cc2ncnc(Nc3cccc(Cl)c3)c2cc1OC — lower, 35%
- O=c1cc(N2CCNCC2)oc2c(-c3ccccc3)cccc12 — lower, 95%
- O=C1NC(=O)c2c1c1c3ccccc3[nH]c1n1cncc21 — lower, 87%
- CCCCc1c(-c2ccc(OC)cc2)[nH]c2nccnc12 — higher, 120%
- Cn1sc(=O)n(Cc2ccccc2)c1=O — lower, 87%
- CCCC(=O)Oc1ccc2[nH]c(C(=O)c3cc4ccccc4[nH]3)cc2c1 — lower, 81%
- CC(C)(C)n1nc(Cc2cccc3ccccc23)c2c(N)ncnc21 — lower, 51%
- O=C(CCCc1ccc(-c2ccccc2F)cc1)Nc1ccc(O)cc1 — higher, 111%
- Nc1ncnc2[nH]nc(Nc3ccc(F)cc3)c12 — lower, 18%
- CN(C)S(=O)(=O)c1ccc2c(c1)/C(=C/c1cc3c([nH]1)CCCC3)C(=O)N2 — lower, 88%
- O=C(O)/C=C/c1cc(Br)c(Br)c(Br)c1Br — lower, 59%
- NC(=O)Nc1sc(-c2ccc(F)cc2)cc1C(N)=O — lower, 91%
- O=C1Nc2ccc(Cl)cc2/C1=C/c1cc(Cl)c(O)c(Cl)c1 — lower, 91%

The compounds below were run against Receptor tyrosine-protein kinase erbB-4 (Homo sapiens) (UniProt Q15303). Conditions: at 10 µM.

Point of comparison: `COc1ccc2c(c1)c(C1=C(c3c[nH]c4ccccc34)C(=O)NC1=O)cn2CCCN(C)C`, residual activity 53%. Against it:
- COc1cc2nccc(Oc3ccc(NC(=S)NC(=O)c4ccccc4C)cc3)c2cc1OC — higher, 67%
- O=c1cc(N2CCOCC2)oc2c1ccc1ccccc12 — higher, 92%
- CSc1nc(-c2ccc(F)cc2)c(-c2ccnc(NC(C)c3ccccc3)c2)[nH]1 (stereo not drawn) — higher, 85%
- CC(C)[C@H](CO)Nc1nc(Nc2cc(N)cc(Cl)c2)c2ncn(C(C)C)c2n1 — higher, 84%
- COc1ccc(COc2ccc(Cc3cnc(N)nc3N)cc2OC)cc1 — higher, 70%
- Nc1ncnc2c1c(-c1ccc(Oc3ccccc3)cc1)cn2C1CCCC1 — lower, -4%
- COc1cc2nccc(Oc3ccc(NC(=O)Nc4cc(C)on4)c(Cl)c3)c2cc1OC — higher, 75%
- CC(C)c1nn(-c2c(Cl)cccc2Cl)c2nc(Cc3ccc(OCCO)cc3)[nH]c(=O)c12 — higher, 91%
- COc1cc2ncnc(Nc3cccc(Cl)c3)c2cc1OC — lower, 4%
- O=c1cc(N2CCNCC2)oc2c(-c3ccccc3)cccc12 — higher, 73%
- O=C1NC(=O)c2c1c1c3ccccc3[nH]c1n1cncc21 — higher, 73%
- CCCCc1c(-c2ccc(OC)cc2)[nH]c2nccnc12 — higher, 102%
- Cn1sc(=O)n(Cc2ccccc2)c1=O — higher, 98%
- Nc1n[nH]c2nc3ccccc3nc12 — higher, 87%
- CCCC(=O)Oc1ccc2[nH]c(C(=O)c3cc4ccccc4[nH]3)cc2c1 — higher, 95%
- CC(C)(C)n1nc(Cc2cccc3ccccc23)c2c(N)ncnc21 — lower, 8%
- O=C(CCCc1ccc(-c2ccccc2F)cc1)Nc1ccc(O)cc1 — higher, 127%
- Nc1ncnc2[nH]nc(Nc3ccc(F)cc3)c12 — lower, 11%
- CN(C)S(=O)(=O)c1ccc2c(c1)/C(=C/c1cc3c([nH]1)CCCC3)C(=O)N2 — higher, 82%
- O=C(O)/C=C/c1cc(Br)c(Br)c(Br)c1Br — lower, 45%
- NC(=O)Nc1sc(-c2ccc(F)cc2)cc1C(N)=O — higher, 59%
- O=C1Nc2ccc(Cl)cc2/C1=C/c1cc(Cl)c(O)c(Cl)c1 — higher, 76%

What follows are compounds tested against Focal adhesion kinase 1 (Homo sapiens) (UniProt Q05397). Conditions: at 1 µM.
Focal adhesion kinase 1 (Homo sapiens), sequence (Q05397 2-1052 limits assumed): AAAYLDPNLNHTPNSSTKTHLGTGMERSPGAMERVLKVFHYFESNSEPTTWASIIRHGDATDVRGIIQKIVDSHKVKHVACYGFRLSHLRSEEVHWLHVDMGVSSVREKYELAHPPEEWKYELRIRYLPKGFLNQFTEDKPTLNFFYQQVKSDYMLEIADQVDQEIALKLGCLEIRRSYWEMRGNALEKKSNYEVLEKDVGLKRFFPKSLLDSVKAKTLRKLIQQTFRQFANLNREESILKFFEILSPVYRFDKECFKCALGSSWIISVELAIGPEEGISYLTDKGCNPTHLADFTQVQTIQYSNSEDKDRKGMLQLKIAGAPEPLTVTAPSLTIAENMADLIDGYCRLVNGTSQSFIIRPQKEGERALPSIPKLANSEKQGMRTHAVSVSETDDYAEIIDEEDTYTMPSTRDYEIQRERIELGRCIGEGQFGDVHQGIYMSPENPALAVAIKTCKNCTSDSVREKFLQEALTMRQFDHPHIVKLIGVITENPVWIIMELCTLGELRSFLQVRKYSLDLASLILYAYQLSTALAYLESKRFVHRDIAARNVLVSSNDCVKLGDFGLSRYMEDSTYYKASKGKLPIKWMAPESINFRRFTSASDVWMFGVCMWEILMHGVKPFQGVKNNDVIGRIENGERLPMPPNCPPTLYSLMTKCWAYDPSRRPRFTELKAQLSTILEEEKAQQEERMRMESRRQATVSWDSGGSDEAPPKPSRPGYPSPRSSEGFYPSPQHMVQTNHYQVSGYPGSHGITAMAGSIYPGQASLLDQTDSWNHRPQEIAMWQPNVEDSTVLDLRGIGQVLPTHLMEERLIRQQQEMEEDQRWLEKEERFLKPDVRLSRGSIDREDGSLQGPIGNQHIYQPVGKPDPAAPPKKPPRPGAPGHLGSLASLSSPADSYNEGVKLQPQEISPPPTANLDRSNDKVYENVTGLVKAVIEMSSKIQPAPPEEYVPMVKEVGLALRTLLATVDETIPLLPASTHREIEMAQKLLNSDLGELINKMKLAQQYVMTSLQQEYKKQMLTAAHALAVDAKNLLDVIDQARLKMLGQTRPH

Point of comparison: `COc1ccc(COc2ccc(Cc3cnc(N)nc3N)cc2OC)cc1`, residual activity 115%. Against it:
- CCN(CC)CCNC(=O)c1c(C)[nH]c(/C=C2\C(=O)Nc3ccc(Cl)cc32)c1C — lower, 15%
- Cn1c2ccccc2c2c3c(c4c5ccccc5n(CCC#N)c4c21)CNC3=O — lower, 33%
- O=c1cc(N2CCOCC2)oc2c1ccc1ccccc12 — higher, 132%
- CC(C)[C@H](CO)Nc1nc(Nc2cc(N)cc(Cl)c2)c2ncn(C(C)C)c2n1 — lower, 42%
- Nc1ncnc2c1c(-c1ccc(Oc3ccccc3)cc1)cn2C1CCCC1 — higher, 116%
- COc1cc2nccc(Oc3ccc(NC(=O)Nc4cc(C)on4)c(Cl)c3)c2cc1OC — lower, 96%
- O=C1Cc2c([nH]c3ccc(Br)cc23)-c2ccccc2N1 — lower, 82%
- CC(C)c1nn(-c2c(Cl)cccc2Cl)c2nc(Cc3ccc(OCCO)cc3)[nH]c(=O)c12 — lower, 109%
- COc1cc2ncnc(Nc3cccc(Cl)c3)c2cc1OC — higher, 146%
- O=c1cc(N2CCNCC2)oc2c(-c3ccccc3)cccc12 — lower, 105%
- O=C1NC(=O)c2c1c1c3ccccc3[nH]c1n1cncc21 — lower, 57%
- CCCCc1c(-c2ccc(OC)cc2)[nH]c2nccnc12 — lower, 67%
- Cn1sc(=O)n(Cc2ccccc2)c1=O — lower, 95%
- Nc1n[nH]c2nc3ccccc3nc12 — lower, 97%
- CC(C)(C)n1nc(Cc2cccc3ccccc23)c2c(N)ncnc21 — higher, 122%
- O=C1C(Cl)=C(N2C(=O)CCC2=O)C(=O)c2ccccc21 — lower, 93%
- COc1ccc(-c2cnc3c(-c4ccsc4)cnn3c2)cc1 — higher, 141%
- O=C(CCCc1ccc(-c2ccccc2F)cc1)Nc1ccc(O)cc1 — lower, 105%
- Nc1ncnc2[nH]nc(Nc3ccc(F)cc3)c12 — lower, 109%
- Nc1ncnc2c1cnn2-c1ccccc1 — higher, 137%
- CCCCc1c(-c2ccc(O)cc2)[nH]c2nccnc12 — lower, 76%
- CN(C)S(=O)(=O)c1ccc2c(c1)/C(=C/c1cc3c([nH]1)CCCC3)C(=O)N2 — lower, 21%
- O=C(O)/C=C/c1cc(Br)c(Br)c(Br)c1Br — lower, 98%
- NC(=O)Nc1sc(-c2ccc(F)cc2)cc1C(N)=O — lower, 68%
- O=C1Nc2ccc(Cl)cc2/C1=C/c1cc(Cl)c(O)c(Cl)c1 — the same, 115%
